CBX7 AlphaScr = CBX7 inhibition, primary AlphaScreen; O95931; AlphaScreen His6-CBX7 / biotin-H3K27me3 peptide binding; active compounds read low; normalised signal (fraction of DMSO) (test concentration not listed); 66,000 tested, 1.1% active; in the data active means normalised signal below about 0.5
Target sequence (O95931 whole entry, looked up): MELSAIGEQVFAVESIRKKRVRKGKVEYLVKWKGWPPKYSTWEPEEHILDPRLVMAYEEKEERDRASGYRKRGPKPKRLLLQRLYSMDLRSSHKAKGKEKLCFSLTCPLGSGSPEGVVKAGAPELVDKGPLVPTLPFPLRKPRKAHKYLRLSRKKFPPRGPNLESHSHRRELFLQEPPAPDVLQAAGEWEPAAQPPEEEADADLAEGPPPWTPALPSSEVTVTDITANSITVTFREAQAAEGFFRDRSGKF
An asterisk follows results filed as active; ! = a repeat was not active. The entries come from a sample that favours hits as a whole.

SMILES	CBX7 AlphaScr
Nc1ccc(S(=O)(=O)Nc2nccc(/C=C/c3ccc(Cl)cc3Cl)n2)cc1	0.92
CCOC(=O)Cn1c(=O)c(-c2cc(Br)ccc2NC)nc2cc3ccccc3cc21	0.84
COc1ccc(OC)c(S(=O)(=O)NCCc2c(C)[nH]c3ccc(OC)cc23)c1	0.56
COc1ccc(OC2C(=O)N(c3ccc(C)c(C)c3)C2c2ccccc2Cl)cc1 (configuration not stated)	0.98
Cc1cccc(OCC(=O)Nc2ccc(-c3nc4ccc(C)cc4s3)cc2)c1	1
CCN1CCN(c2oc(COc3ccc(Cl)cc3)nc2C#N)CC1	0.72
O=C(NCCCN1CCCCCC1)c1ccc2c(c1)N(Cc1c(F)cccc1Cl)C(=O)CS2	1.1
Cc1nn(Cc2ccccc2Cl)c(C)c1NC(=O)c1cc(-c2cccs2)on1	0.97
CCOc1ccc2nc(N3CCCC(C(=O)NCCCN4CCN(CC)CC4)C3)sc2c1 (configuration not stated)	0.44*
COc1cccc(NC(=O)N2CCC(N(C)C(C)C)CC2)c1	0.84
COCCCNC(=O)C1C2C=CC3(CN(Cc4ccccc4Cl)C(=O)C13)O2 (configuration not stated)	0.82
CC(=O)c1cccc(Nc2nc(-c3c(C)nc4ncccn34)cs2)c1	0.85
CC(=O)Nc1nc(-c2ccc(Oc3ccccc3)cc2)cs1	0.92
Fc1ccc(-c2csc(Nc3ccc4c(c3)OCO4)n2)cc1	0.38*!
Fc1ccc(Nc2c(-c3ccc(Cl)cc3)nc3ncccn23)cc1	1.2
Cc1ccc(-n2nnnc2SCc2ccccn2)cc1C	0.77
CCOC(=O)C1=C(C)N=C2SC=C(c3ccccc3)N2C1c1ccccc1 (configuration not stated)	1
COc1ccc(CN2C(=O)N(c3ccc(F)cc3)C(=O)C2CC(=O)Nc2ccccc2)cc1 (configuration not stated)	1
CCc1nnc(NC(=O)c2ccc(S(=O)(=O)N3CCCCCC3)cc2)o1	0.043*
CC(C)NCC(=O)Nc1c2c(nc3c1CCC3)CCCC2	0.52
COc1ccc(NC(=O)CCc2nc(-c3ccccc3F)no2)cc1OC	0.84
COc1ccc(-n2cnc3cc(NCc4cccc(OC)c4OC)ccc32)cc1	0.2*
COc1ccc(CCNc2oc(COc3cccc(C)c3)nc2C#N)cc1OC	0.46*
O=C(Cn1nc(-c2ccc(Cl)cc2)ccc1=O)NCC1CCCO1 (configuration not stated)	1
Clc1ccc(Nc2c(-c3ccccn3)nc3cnccn23)cc1	0.8
SMILES	CBX7 AlphaScr
CCOc1ccc(-c2nnc(Nc3ccc(O)cc3)c3ccccc23)cc1	1
COc1ccc(Cn2c(-c3ccc(C)cc3)cc3c2CC(C)(C)CC3=O)cc1	0.8
CC1CCC(NC(=O)c2cc3sc(Cl)cc3n2C)CC1 (configuration not stated)	0.97
CCn1cnc2cc(NCc3ccc(Br)cc3)ccc21	0.96
O=C1Nc2ccccc2Oc2cc([N+](=O)[O-])cc(Oc3cccc(Cl)c3Cl)c21	0.48*
O=C(Cn1cnc2ccccc2c1=O)Nc1ccc(Oc2ccccc2)cc1	1.1
O=C(NCc1cccnc1)c1ccc2c(c1)N(Cc1cccc(F)c1)C(=O)c1ccccc1S2	0.94
COc1ccccc1N1CCN(C(c2cccs2)C(C)NC(=O)c2cccnc2)CC1 (configuration not stated)	0.93
Cc1cccc2nc(-c3ccncc3)c(Nc3ccc4c(c3)OCO4)n12	0.99
CCC(C)[C@@H](C(=O)NCc1cccs1)N1Cc2ccccc2C1=O (some centres not stated)	1
CCCCCn1c(=O)[nH]c2cc(C(=O)NCc3ccc(Cl)cc3)ccc2c1=O	1
Cn1cnc2cc(NCc3ccccc3Cl)ccc21	0.92
COc1ccccc1N1CCN(C(c2cccs2)C(C)NS(=O)(=O)c2ccccc2)CC1 (configuration not stated)	0.87
O=C(Nc1nnc(C2CCCCC2)s1)c1cccc(F)c1	1.1
O=C(CCCN1Cc2ccccc2C1)Nc1c2c(nc3c1CCC3)CCCC2	1
Cc1ccc(-c2csc(Nc3ccc(Cl)cc3)n2)cc1C	0.31*!
Cc1ccc(C)c(Cc2c(C)nc3c(C(=O)NCCc4ccccc4Cl)cnn3c2C)c1	1
CCN(CCNC(=O)c1cc(-c2cccnc2)nc2ccccc12)c1ccccc1	0.47*
Cc1ccc(Cc2c(C)nc3c(C(=O)N4CCN(c5ccccn5)CC4)cnn3c2C)cc1	0.91
CCC1CCCCN1S(=O)(=O)c1ccc2[nH]c(=O)cc(C(=O)NC3CCCCC3C)c2c1 (configuration not stated)	0.95
O=C(NC(c1ccccc1)c1ccccc1)C(c1ccc(Cl)cc1)N1CCOCC1 (configuration not stated)	1
Cc1cccc(NCC(O)Cn2c(C)c(C)c3ccccc32)c1 (configuration not stated)	0.47*
Cc1ccc(N(C(=O)c2ccccn2)C2(C(=O)NC3CCCCC3)CCCCC2)cc1	0.95
CCOc1ccc(C2c3[nH]c4ccccc4c3CCN2C(=O)c2ccccc2Cl)cc1 (configuration not stated)	0.71
O=C(CN1C(=O)CSc2ccccc21)NCCCN1CCc2ccccc2C1	0.97
SMILES	CBX7 AlphaScr
COc1ccc(-c2[nH]c(-c3ccc(F)cc3)nc2SCC(=O)NCC2CCCO2)cc1 (configuration not stated)	0.97
CCCCN(C)CCCNC(=O)C1CCN(c2nc3ccc(CC)cc3s2)CC1	1.9
CCC1Oc2ccccc2N(CC(=O)NCCc2ccc(OC)c(OC)c2)C1=O (configuration not stated)	1
CCOc1ccc2nc(N3CCCC(C(=O)N4CCC(C(N)=O)CC4)C3)sc2c1 (configuration not stated)	1
Cc1ccc2c(c1)c(=O)c(C(=O)c1ccccc1)cn2Cc1ccc(F)cc1	0.71
COc1cccc(-c2cc(C(F)(F)F)nc(N3CCC(C)CC3)n2)c1	1.8
O=C(CCc1nc2ccccc2[nH]1)N1CCN(c2ccccc2)CC1	1.1
Cc1cccc(N(C)S(=O)(=O)c2ccc3c(c2)CCN3C(=O)CCC(=O)O)c1	0.97
O=C(CN1C(=O)CSc2ccccc21)NCCCN1CCOCC1	0.98
CCCCc1nc2ccccc2c(NC(=O)CN2CCN(C(=O)c3ccco3)CC2)c1CCC	0.96
Cc1ccc(-c2csc(NC(=O)c3ccc(S(=O)(=O)N(C)c4ccccc4)cc3)n2)cc1	1
O=C(CC1Sc2ccccc2NC1=O)Nc1ccc2c(c1)OCO2 (configuration not stated)	0.89
Cc1ccc(-c2nc3ccccn3c2Nc2ccc3c(c2)OCCO3)cc1	1
COc1cccc(Nc2nc(-c3ccccc3)cs2)c1	1.2
Cc1cc(C)c(-c2csc(NC(=O)c3cccc(Oc4ccccc4)c3)n2)c(C)c1	1.1
Cc1cc(NC(=O)CSc2nnc(CNC(=O)c3c(F)cccc3Cl)o2)no1	0.029*
CCn1cnc2cc(NCc3ccccc3Cl)ccc21	0.84
COc1cccc(CNC(=O)C2CCCN(S(=O)(=O)c3cnc[nH]3)C2)c1 (configuration not stated)	1.1
Cc1c(Cl)cccc1Nc1nc(-c2cccs2)cs1	0.84
Cc1oc(-c2ccccc2)nc1Cn1c(SCc2cccc(F)c2)nc2ccncc21	0.93
COC(=O)c1ccc(C(=O)NCCc2c(C)[nH]c3ccc(OCc4ccccc4)cc23)cc1	0.82
CCCn1cnc2cc(NCc3ccc(OC)cc3OC)ccc21	0.88
CCN(CCCNC(=O)c1cc(-c2cccnc2)nc2ccccc12)c1ccccc1	0.98
COc1ccc(NC(=O)[C@H](CCSC)N2Cc3ccccc3C2=O)cc1OC	0.77
O=C(NCc1ccccn1)C(=O)Nc1ccc2c(c1)OCO2	0.99
Cc1ccccc1Nc1c(-c2ccccc2)nc2cccc(C)n12	1
CCOc1ccc(NCC(O)Cn2c(C)c(C)c3ccccc32)cc1 (configuration not stated)	0.43*
COC(=O)c1c[nH]n2c(=O)c(Cc3ccc(F)cc3Cl)c(C)nc12	1.3
COc1ccc(-c2csc(Nc3ccc4c(c3)OCO4)n2)cc1F	0.48*!
